About 7,900 targets were measured; listed, in parts, are those with a hit and a random draw of the rest. About 0.6% of all pairs of compound and target were hits.
What follows are targets tested with c1cn2cc(-c3ccc4cn[nH]c4c3)nc(Nc3ccc(N4CCOCC4)cc3)c2n1 [entospletinib] (assay: log2 fold change, soluble protein after heating vs DMSO (PISA); higher = thermal stabilisation; K562 cells, 10 uM, 30 min; active = over 0.2 and 3.5 SD of the protein, either way, in both replicates (recomputed)).
Outline: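 Soluble protein was defined as the supernatant after 21,000xg for 90 min. It came from K562 cells at 2×10^6 cells/mL given 10 μM compound for 30 min, heated in aliquots for 3 min across 48°C-58°C, pooled, and extracted in PBS with 0.5% NP-40 at 4°C, and was quantified by TMTpro 16plex LC-MS/MS with equalised channel sums. Thermal stability against control samples, from duplicates, is reported as log2 fold change.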

Sequence of UniProt Q86UV5 (Q86UV5 whole entry, looked up): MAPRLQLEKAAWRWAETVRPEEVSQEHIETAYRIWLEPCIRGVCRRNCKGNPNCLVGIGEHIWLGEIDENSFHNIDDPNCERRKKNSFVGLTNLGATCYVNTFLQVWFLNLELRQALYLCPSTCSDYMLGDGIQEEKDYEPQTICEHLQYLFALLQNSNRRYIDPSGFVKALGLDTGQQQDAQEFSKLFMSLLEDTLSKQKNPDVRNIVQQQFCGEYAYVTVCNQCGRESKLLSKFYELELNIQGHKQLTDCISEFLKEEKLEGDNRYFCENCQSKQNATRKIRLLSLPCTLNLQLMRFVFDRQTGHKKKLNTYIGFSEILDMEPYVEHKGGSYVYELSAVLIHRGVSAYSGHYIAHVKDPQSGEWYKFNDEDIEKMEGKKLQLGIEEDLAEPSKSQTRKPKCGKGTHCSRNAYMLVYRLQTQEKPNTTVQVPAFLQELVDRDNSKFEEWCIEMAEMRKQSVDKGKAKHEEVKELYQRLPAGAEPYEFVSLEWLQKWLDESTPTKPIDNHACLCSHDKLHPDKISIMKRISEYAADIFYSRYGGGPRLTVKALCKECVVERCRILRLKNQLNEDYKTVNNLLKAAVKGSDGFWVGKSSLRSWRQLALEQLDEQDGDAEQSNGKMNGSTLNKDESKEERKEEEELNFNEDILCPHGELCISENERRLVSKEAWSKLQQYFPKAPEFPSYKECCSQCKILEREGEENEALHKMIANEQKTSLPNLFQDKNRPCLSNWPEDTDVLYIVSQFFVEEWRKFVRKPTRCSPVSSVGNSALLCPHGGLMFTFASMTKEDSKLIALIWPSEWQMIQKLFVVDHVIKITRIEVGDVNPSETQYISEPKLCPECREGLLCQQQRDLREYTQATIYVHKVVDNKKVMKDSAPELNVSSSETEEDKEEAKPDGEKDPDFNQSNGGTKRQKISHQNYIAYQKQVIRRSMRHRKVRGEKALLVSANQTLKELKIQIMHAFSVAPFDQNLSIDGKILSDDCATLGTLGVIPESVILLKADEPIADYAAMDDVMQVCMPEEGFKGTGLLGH
Sequence of UniProt O95155 (O95155 whole entry, looked up): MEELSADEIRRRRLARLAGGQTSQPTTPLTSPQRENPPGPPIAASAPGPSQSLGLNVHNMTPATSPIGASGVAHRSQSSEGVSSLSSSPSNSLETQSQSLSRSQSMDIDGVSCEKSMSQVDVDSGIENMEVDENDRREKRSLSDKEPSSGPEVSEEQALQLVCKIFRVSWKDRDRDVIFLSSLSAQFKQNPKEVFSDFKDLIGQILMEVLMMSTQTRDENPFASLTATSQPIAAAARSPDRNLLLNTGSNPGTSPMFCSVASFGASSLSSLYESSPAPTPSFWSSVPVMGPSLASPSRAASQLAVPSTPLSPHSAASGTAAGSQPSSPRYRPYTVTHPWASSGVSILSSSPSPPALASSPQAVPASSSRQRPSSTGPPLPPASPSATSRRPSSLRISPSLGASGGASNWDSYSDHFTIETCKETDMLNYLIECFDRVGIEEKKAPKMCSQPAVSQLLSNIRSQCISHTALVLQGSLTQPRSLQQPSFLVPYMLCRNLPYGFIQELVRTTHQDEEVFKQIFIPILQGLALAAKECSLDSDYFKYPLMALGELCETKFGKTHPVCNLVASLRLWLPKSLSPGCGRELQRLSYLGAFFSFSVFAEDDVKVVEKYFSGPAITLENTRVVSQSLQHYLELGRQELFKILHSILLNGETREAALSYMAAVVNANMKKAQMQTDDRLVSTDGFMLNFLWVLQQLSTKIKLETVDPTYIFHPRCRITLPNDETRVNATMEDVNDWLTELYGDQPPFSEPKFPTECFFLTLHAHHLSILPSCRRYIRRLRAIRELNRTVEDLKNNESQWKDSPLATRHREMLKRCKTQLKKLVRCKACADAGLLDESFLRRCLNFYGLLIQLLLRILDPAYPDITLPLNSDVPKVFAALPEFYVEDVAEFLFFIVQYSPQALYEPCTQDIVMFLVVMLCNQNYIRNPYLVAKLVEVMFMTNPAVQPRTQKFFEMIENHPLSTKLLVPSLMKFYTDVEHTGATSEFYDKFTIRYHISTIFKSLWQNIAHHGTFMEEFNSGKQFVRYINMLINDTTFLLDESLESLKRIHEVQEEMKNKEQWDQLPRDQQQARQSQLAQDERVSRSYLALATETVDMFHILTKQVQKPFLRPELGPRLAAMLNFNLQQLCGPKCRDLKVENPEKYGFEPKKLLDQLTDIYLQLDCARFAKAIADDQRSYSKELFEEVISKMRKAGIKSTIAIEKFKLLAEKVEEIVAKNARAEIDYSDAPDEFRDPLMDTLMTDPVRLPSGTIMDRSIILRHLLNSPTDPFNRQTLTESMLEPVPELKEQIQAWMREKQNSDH
Sequence of UniProt Q9UHP3 (Q9UHP3 whole entry, looked up): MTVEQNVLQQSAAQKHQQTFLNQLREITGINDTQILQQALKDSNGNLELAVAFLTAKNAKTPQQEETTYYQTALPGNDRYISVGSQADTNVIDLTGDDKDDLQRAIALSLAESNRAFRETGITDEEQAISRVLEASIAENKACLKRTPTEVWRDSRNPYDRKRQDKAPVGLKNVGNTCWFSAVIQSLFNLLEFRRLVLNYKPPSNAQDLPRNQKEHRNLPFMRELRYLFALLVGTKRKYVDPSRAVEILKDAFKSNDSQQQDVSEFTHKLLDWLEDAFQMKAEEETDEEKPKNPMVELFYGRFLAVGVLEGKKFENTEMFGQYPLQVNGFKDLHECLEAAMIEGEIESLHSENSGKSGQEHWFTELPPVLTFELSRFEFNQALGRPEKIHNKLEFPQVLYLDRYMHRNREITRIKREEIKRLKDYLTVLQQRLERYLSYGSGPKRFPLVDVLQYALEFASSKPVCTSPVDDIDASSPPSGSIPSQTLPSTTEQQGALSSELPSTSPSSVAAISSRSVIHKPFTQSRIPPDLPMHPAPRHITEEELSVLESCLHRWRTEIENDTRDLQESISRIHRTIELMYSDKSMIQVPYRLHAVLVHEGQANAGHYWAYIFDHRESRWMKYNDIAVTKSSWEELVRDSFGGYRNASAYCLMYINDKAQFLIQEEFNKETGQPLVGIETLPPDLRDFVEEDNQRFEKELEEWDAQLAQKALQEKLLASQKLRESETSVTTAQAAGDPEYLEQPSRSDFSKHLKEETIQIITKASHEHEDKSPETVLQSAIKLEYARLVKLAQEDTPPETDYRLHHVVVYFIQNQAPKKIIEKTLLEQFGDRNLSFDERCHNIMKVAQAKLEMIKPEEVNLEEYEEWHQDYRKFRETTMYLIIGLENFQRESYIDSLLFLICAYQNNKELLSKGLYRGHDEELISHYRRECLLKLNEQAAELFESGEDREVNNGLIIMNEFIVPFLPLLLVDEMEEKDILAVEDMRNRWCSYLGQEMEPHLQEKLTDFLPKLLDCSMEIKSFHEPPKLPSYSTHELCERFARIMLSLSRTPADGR
Sequence of UniProt Q99816 (Q99816 whole entry, looked up): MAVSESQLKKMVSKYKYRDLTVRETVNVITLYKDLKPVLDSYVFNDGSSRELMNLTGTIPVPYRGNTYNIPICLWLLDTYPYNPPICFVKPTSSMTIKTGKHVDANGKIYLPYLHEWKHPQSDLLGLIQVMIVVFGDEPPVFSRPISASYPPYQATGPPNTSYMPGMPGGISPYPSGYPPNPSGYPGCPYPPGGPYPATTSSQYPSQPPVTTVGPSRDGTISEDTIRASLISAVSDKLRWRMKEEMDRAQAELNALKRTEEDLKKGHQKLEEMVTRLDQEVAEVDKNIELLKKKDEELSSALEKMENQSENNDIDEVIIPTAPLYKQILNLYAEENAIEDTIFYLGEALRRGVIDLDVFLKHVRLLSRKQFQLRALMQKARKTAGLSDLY
Sequence of UniProt Q15642 (Q15642 whole entry, looked up): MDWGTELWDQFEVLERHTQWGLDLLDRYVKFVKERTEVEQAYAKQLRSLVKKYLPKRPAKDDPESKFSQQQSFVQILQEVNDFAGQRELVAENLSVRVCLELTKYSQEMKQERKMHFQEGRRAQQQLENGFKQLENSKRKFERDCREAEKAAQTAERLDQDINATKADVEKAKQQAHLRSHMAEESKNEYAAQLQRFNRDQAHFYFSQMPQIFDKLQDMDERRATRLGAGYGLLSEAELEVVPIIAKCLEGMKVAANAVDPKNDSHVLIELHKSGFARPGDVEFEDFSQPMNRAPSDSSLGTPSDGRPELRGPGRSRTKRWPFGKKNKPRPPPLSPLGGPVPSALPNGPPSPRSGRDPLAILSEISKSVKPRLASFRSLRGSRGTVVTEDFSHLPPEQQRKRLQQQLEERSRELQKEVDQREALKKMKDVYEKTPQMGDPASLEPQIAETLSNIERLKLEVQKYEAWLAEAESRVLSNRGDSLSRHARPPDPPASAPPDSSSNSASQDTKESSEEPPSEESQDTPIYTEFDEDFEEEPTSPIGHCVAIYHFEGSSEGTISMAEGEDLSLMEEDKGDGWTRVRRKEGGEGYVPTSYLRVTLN
Sequence of UniProt Q8IZ69 (Q8IZ69 whole entry, looked up): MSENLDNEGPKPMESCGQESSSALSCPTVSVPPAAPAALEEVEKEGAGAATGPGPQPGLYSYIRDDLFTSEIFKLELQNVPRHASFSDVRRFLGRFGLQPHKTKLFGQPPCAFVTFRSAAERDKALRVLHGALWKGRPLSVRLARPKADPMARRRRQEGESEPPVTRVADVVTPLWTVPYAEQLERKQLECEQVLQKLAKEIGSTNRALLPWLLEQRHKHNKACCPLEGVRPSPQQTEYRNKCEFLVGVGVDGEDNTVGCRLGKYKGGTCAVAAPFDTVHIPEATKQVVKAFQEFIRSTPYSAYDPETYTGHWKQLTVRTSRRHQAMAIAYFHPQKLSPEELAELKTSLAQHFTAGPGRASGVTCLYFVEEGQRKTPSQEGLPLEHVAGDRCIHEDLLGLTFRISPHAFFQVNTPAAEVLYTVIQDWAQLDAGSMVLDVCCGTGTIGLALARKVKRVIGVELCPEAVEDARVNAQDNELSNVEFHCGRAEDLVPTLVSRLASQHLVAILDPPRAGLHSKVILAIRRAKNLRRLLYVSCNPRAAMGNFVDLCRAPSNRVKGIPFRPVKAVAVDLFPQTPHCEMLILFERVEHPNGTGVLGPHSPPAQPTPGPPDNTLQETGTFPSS
Sequence of UniProt Q8N4H5 (Q8N4H5 whole entry, looked up): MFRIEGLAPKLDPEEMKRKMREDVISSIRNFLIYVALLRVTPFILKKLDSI

log2 fold change, inactive:
UBE4B isoform 4 (UniProt O95155) -0.03
WDR46 (UniProt O15213) 0.01
TMEM41A (UniProt Q96HV5) 0.042
UBE4A isoform 2 (UniProt Q14139) -0.043
TRIP10 isoform 2 (UniProt Q15642) 0.062
UBE2J1 (UniProt Q9Y385) 0
TOMM5 isoform 2 (UniProt Q8N4H5) -0.033
XPO5 (UniProt Q9HAV4) 0.001
U2AF2 (UniProt P26368) 0.107
TRIM44 (UniProt Q96DX7) 0.007
UTP4 (UniProt Q969X6) -0.058
WDR37 isoform 2 (UniProt Q9Y2I8) -0.004
TMEM184C (UniProt Q9NVA4) 0.041
USP25 isoform 3 (UniProt Q9UHP3) 0
UFM1 isoform 2 (UniProt P61960) 0.079
TTC33 (UniProt Q6PID6) 0.094
VTI1A (UniProt Q96AJ9) 0.013
VPS35L (UniProt Q7Z3J2) 0.011
UCHL5 (UniProt Q9Y5K5) -0.023
USP48 isoform 8 (UniProt Q86UV5) 0.067
TRMT10A (UniProt Q8TBZ6) -0.055
TMEM9B (UniProt Q9NQ34) -0.049
UHRF1BP1L (UniProt A0JNW5) 0.012
TUBA4A (UniProt P68366) -0.031
TMEM192 (UniProt Q8IY95) 0.071
VTI1B (UniProt Q9UEU0) 0.082
VPS51 (UniProt Q9UID3) 0.007
TXN2 (UniProt Q99757) 0
TMEM63B (UniProt Q5T3F8) 0.011
TRMT2A (UniProt Q8IZ69) 0.1
TMEM70 (UniProt Q9BUB7) -0.009
WDR18 (UniProt Q9BV38) -0.061
VPS33B (UniProt Q9H267) 0.008
TSG101 (UniProt Q99816) -0.014
TMEM8A (UniProt Q9HCN3) -0.002
WASHC3 (UniProt Q9Y3C0) 0.007
XPOT (UniProt O43592) 0.032
TRPT1 isoform 4 (UniProt Q86TN4) 0.051
USP34 (UniProt Q70CQ2) -0.002

From the supplement of paper PMC10849652
